Bioassay records as filed in PubChem BioAssay.
PfHsp40 rescue: restores yeast growth despite PfHsp40 toxicity; S. cerevisiae expressing PfHsp40, growth rescue, ATP luminescence; growth rescue, % at 12.5 µM; 340,000 compounds, 0.68% hits; AID 504582; in the data active means growth rescue above about 28%, passing the limit was not always enough;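 further: yeast W303a lacking pdr1 and pdr3 grown in galactose medium; growth measured after three days at 30 °C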
Mtb hypoxia inh: inhibitors of hypoxia-regulated fluorescent reporter in Mycobacterium tuberculosis. M. tuberculosis hypoxia-regulated fluorescent reporter, fluorescence. 300,000 compounds, 0.1% hits. AID 1159583. fluorescence inhibition, % (no concentration beside the values); in the data active means fluorescence inhibition mostly above about 23%, no sharp cut-off; inactive means mostly below about 17%
Sa RN4220 lethal: S. aureus RN4220 growth inhibition | OD600, 16 h | inhibition, % (concentration not given with the values) | 330,000 compounds, 0.33% hits | AID 1259311; in the data active means inhibition above about 85%;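 further: plate controls were untreated cells for no effect and reference antibiotic for full effect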
PriA SSB inh: blocks PriA binding to SSB C-terminal tail | inhibition, % at 33 µM | 430,000 compounds, 0.6% hits | AlphaScreen SSBct-PriA binding, biotinylated peptide | AID 1272365; in the data active means inhibition mostly above about 37%, no sharp cut-off; inactive means mostly below about 20%;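 further: plate controls were negative control peptide for no effect and reference peptide for full effect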
ugtP null kill: kills S. aureus RN4220 lacking UgtP | S. aureus RN4220 ugtP deletion, OD600 growth, 16 h | growth inhibition, % (test concentration not listed) | 330,000 compounds, 0.54% hits | AID 1259309; in the data active means growth inhibition above about 68%;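 further: plate controls were untreated wells for no effect and antibiotic for full effect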
VHR inh abs: inhibitors of human VHR1 phosphatase (DUSP3). recombinant VHR phosphatase, pNPP absorbance. inhibition, % at 13.3 µM. AID 1654. 290,000 compounds, 0.52% hits. P51452; in the data active means inhibition above about 50%
Target sequence (P51452 whole entry, looked up): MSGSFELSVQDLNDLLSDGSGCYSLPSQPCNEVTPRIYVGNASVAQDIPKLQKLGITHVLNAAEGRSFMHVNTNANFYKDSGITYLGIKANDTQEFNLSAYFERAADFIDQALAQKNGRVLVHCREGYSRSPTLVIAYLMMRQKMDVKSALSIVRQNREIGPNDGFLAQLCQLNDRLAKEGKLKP
The depositor's hits bear a star; ? = inconclusive; . = no result given; ! = repeats disagree. Rows were chosen to be rich in hits. Some 1.8% of all compounds tested hit in one or more screens of this group.

SMILES | PfHsp40 rescue | Mtb hypoxia inh | Sa RN4220 lethal | PriA SSB inh | ugtP null kill | VHR inh abs
COc1cccc(/C(O)=C2/C(=O)C(=O)N(CCN3CCOCC3)C2c2cccs2)c1 (configuration not stated) | -1 | . | 0 | . | 12 | 53*
COc1ccc(CCNc2oc(COc3ccc(Br)cc3)nc2C#N)cc1OC | 8 | . | 0 | 19 | 8 | 17
Cc1cccc(-c2nnc(N)o2)n1 | . | . | . | -4 | . | .
CCCCCCC(=O)NN=C(C)Cc1ccccc1 | . | 17 | 3 | -13 | 8 | .
CC(C)(Cc1ccc(O)cc1)NC(=O)SCc1ccccc1 | 2 | 5 | 1 | 5 | 14 | 51*
CCOC(=O)c1sc(=S)n(-c2cc(OC)ccc2OC)c1N | 200* | . | 3 | 6 | 17 | -6
CSc1cccc(NC(=O)Cn2cnc3c(sc4cccc(F)c43)c2=O)c1 | . | . | . | 0 | . | .
CCCn1nnc(NC(=S)NC(=O)c2ccccc2OC)n1 | 2 | 33* | 28 | 1 | 3 | .
CC(NC(=S)NC1CCC(C(C)(C)C)CC1)c1ccccc1 (configuration not stated) | 71* | -2 | -8 | -11 | -25 | 27
Cc1ccc(S(=O)(=O)Nc2cccc3cccnc23)cc1 | ? | . | . | -9 | . | 18
Cc1ccccc1OCc1n(CC(=O)OC2CC(C)CCC2C(C)C)c2ccccc2[n+]1C (configuration not stated) | 10 | . | 100* | 15 | 101* | 18
CSCC[C@H](N)C(=O)NC[C@H]1O[C@@H](n2cnc3c(N)ncnc32)[C@H](O)[C@@H]1O | 39* | 3 | 3 | -12 | 10 | .
CC(Oc1ccc2c3c(c(=O)oc2c1)CCCC3)C(=O)NCCCn1ccnc1 (configuration not stated) | 0 | 7 | 2 | 7 | 2 | 58*
O=C(NN=Cc1cc([N+](=O)[O-])ccc1O)c1ccc2c(c1)OCCO2 | . | 6 | 90* | -5 | 68 | .
O=C(Cc1ccc(F)cc1)Nc1nnc(-c2cc3ccccc3o2)o1 | . | . | . | -10 | . | .
Cn1nc(CNC(=O)CCSc2ccccc2)c2c1CCCC2 | . | . | . | -2 | . | .
O=[N+]([O-])c1ccc(C=NNC(=S)Nc2ccc(Cl)cc2Cl)s1 | . | . | . | 0 | . | .
CN1CCN(C(CNC(=O)C(=O)NCc2ccco2)c2ccc(N(C)C)cc2)CC1 (configuration not stated) | . | . | . | 23 | . | .
Cc1cc(NC(=O)Cn2cccc(-c3nc(C4CC4)no3)c2=O)no1 | . | . | . | 26* | . | .
O=S(=O)(c1cccc(Cl)c1)N1CCN(c2ccc(-c3ccccc3)nn2)CC1 | . | . | . | -2 | . | .
CN1CCC(N2CCCCC2CCO)C1=O (configuration not stated) | . | . | . | 1 | . | .
O=C(c1cc(-c2ccc(F)cc2)n[nH]1)N1CCCC(Cc2nc(C3CC3)no2)C1 (configuration not stated) | . | . | . | -18 | . | .
CC(C)(C)C(O)C(Cc1ccccc1Cl)n1cncn1 (configuration not stated) | 276* | 11 | 8 | 8 | 9 | 24
Cc1cc(NC(=O)c2ccc(N3C(=O)CCC3=O)cc2)c2cc(Br)ccc2n1 | . | . | . | -17 | . | .
CCC1CCCCN1CC(=O)c1c(C)[nH]c2cc(C)ccc12 (configuration not stated) | 1 | 8 | 2 | -10 | -2 | 52*
SMILES | PfHsp40 rescue | Mtb hypoxia inh | Sa RN4220 lethal | PriA SSB inh | ugtP null kill | VHR inh abs
O=C(NC1CCCC1)C(c1cccnc1)N(Cc1ccccc1)C(=O)c1csnn1 (configuration not stated) | 0 | -10 | 7 | -1 | -13 | 53*
CC1(C)CC(=O)C(C(O)c2cccc([N+](=O)[O-])c2)C(C)(C)N1 (configuration not stated) | -1 | 5 | 3 | -1 | 3 | 51*
O=C(NCC1CCN(C(=O)c2ccoc2)CC1)c1nc2ccccc2s1 | . | . | . | -20 | . | .
COc1ccc(C2=Nn3c(nnc3-c3ccccn3)SC2)cc1OC | 1 | 7 | 5 | 83* | -8 | -13
CC1CCN(c2nc(-c3ccncc3)nc3ccccc23)CC1 | 282* | 24 | 9 | -6 | -10 | 32
CC(C)CS(=O)(=O)C1CN(C(=O)C2CCN(S(C)(=O)=O)CC2)C1 | . | . | . | -8 | . | .
COc1ccc(NS(=O)(=O)c2ccc(-c3cnc(C4CC4)o3)cc2)cc1OC | 0 | 1 | 1 | 3 | -8 | 52*
COc1ccc(C(=O)NN=Cc2cccc3cccnc23)cc1 | . | -5 | 10 | 80* | 3 | .
